DRD3 agonist = D3 dopamine receptor (human) agonism | D3R DiscoveRx beta-arrestin cells, luminescence, 90 min | max activation, % | 0.58% of 410,000 active | AID 652048; in the data active = max activation above about 30%; note: 0% is about no effect
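Cells at 1500/well, incubated overnight, then treated with pinned compounds (dopamine as control) for 90 min at 37 degrees C. DiscoveRx reagent added for 30 - 60 minutes at room temperature; luminescence read.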
TDP1 cell CPT = DT40-hTDP1 cell growth loss with CPT | chicken DT40 Tdp1-/-;hTDP1 cells + 20 nM CPT, ATP luminescence, 48 h | Potency, µM (series often up to 46.2 µM), inactives show top-dose activity change, negative = growth inhibition, most hits filed as inhibitors | 12% of 420,000 active; note: potency is the fitted concentration of half-maximal effect; % is set by controls: 0 for no effect and ±100 for the full control effect; nearly all actives have a fitted effect of over 55% in size
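Chicken DT40 Tdp1-/- cells stably complemented with human TDP1 were seeded at 400 cells/well in medium containing 20 nM camptothecin, exposed to pin-transferred compounds, and grown at 37 °C for at least 48 hr. Viability was read as ATP luminescence.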
DRD3 antagonist = D3 dopamine receptor (human) antagonism; 2.5% of 360,000 active; max response, negative = inhibition, %; D3R cells, DiscoveRx beta-arrestin luminescence, antagonist mode; hits give low values; P35462; in the data active = max response below about -50%; inconclusive = no clear call, values can overlap the other calls; note: % is set by controls: 0 for no effect and ±100 for the full control effect
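Cells expressing the human receptor were seeded at 1500 cells/well, incubated overnight at 37 degrees C in 5% CO2, then exposed to library compounds with dopamine controls for 90 minutes at 37 degrees C before luminescent detection.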
IL1B secr inh = inhibitors of inflammasome signaling (IL-1 beta secretion); 4.7% of 360,000 active; activity change, % at 57.5 µM; THP-1 LPS/ATP IL-1B secretion, AlphaLISA, 16 h; hits give low values; in the data active = activity change below about -50%; inconclusive = mostly about -30% to -49%; note: % is set by controls: 0 for no effect and ±100 for the full control effect
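THP-1 cells pretreated 1 hr with compounds (up to 57.5 uM final), then stimulated with LPS (250 ng/mL final) plus ATP (1.25 mM final); secreted IL-1B measured by AlphaLISA after 16 hr, decreased signal indicating inhibition.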
ClpP mod = qHTS Assay for Activators of ClpP; ATP-dependent Clp protease proteolytic subunit (Bacillus subtilis (strain 168)), P80244; purified B. subtilis ClpP, FRET peptide cleavage, 20 min; Potency, µM (titrated, usually from 57.5 µM), without a hit: at the highest dose activity change, negative = active; 1.9% of 340,000 active; AID 651965, 2013; active = well fitted falling curve with a large enough effect; inconclusive = small, poorly fitted or top-dose-only effect; inactive = no such curve, though single readings can be large or run the other way; note: potency is the fitted concentration of half-maximal effect; the source files actives as falling curves though it sought activators and does not explain the sign; nearly all actives have a fitted effect of over 65% in size
Target sequence (P80244 whole entry, looked up): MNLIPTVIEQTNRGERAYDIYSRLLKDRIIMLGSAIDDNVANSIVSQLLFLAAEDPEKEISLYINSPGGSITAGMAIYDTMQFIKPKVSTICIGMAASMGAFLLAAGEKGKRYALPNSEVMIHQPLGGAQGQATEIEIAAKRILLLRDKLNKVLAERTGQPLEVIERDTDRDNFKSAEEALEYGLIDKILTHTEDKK
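Buffer: 100 mM Tris/HCl pH8, 100 mM KCl, 0.05% low protease BSA, 2.5% glycerol, 0.01% Tween-20. ClpP 10 microg/mL final; 20 min RT; delta FRET normalized to ADEP and DMSO controls.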
TDP1 cell noCPT = qHTS for Inhibitors of human tyrosyl-DNA phosphodiesterase 1 (TDP1): qHTS in cells in absence of CPT | DT40 Tdp1-/- hTDP1 cells, no CPT, ATP luminescence, 48 h | Potency, µM (top dose mostly 46.2 µM), inactives show at the top dose activity change, negative = growth inhibition, usual class: inhibitors | 15% of 420,000 active | AID 686978, 2013; note: potency is the fitted concentration of half-maximal effect; % is set by controls: 0 for no effect and ±100 for the full control effect; nearly all actives have a fitted effect of over 55% in size
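Growth of hTDP1-complemented DT40 Tdp1-knockout cells is measured by ATP luminescence after at least 48 hr compound exposure at 37 °C, with DMSO substituting for the 20 nM CPT used in the parallel screen.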
* = called active by the depositor; ? = inconclusive; / = no result shown. Sampled rows, rich in hits. Any-hit rate of the full collection: about 21%. Unless noted, calls come from the whole dose curve; as a rule, active = well fitted inhibition curve with a large enough effect; inconclusive = small, poorly fitted or top-dose-only effect; inactive = flat fitted curve, though single readings scatter.

SMILES	DRD3 agonist	TDP1 cell CPT	DRD3 antagonist	IL1B secr inh	ClpP mod	TDP1 cell noCPT
COc1ccc2c(c1OC)C(=O)O[C@H]2[C@@H]1c2cc3c(cc2CCN1C)OCO3	-21	-8%	11	5	-18%	-15%
CCC(C)NS(=O)(=O)c1ccc(OCC(=O)N2CCN(CC)CC2)cc1 (stereo unspecified)	-11	0%	-15	0	-1%	0%
CC(NS(C)(=O)=O)c1nnc2n1-c1ccc(Br)cc1C(c1ccccc1Cl)=NC2 (stereo unspecified)	-3	7%	-7	-8	/	?
CC(=O)NCC(N)C(=O)c1ccc(Cl)c(Cl)c1 (stereo unspecified)	/	?	/	/	1%	?
C[C@@H]1O[C@@H](O[C@@H]2C=C3CCC4C(CC[C@]5(C)[C@@H](c6ccc(=O)oc6)CC[C@]45O)[C@@]3(C)CC2)[C@H](O)[C@H](O)[C@H]1O (stereo partly specified)	16	0.058µM*	130	-52*	0%	0.015µM*
CCC(=O)Nc1ccc(C(=O)OCc2ccccc2Cl)cc1	4	?	2	1	-5%	?
CCOC(=O)C(NC(=O)CC)(Nc1ccc(C(O)(C(=O)OCC)C(F)(F)F)cc1C)C(F)(F)F (stereo unspecified)	0	-18%	4	-25	1%	-13%
c1ccc(CN2Cc3ccccc3-n3nncc3C2)nc1	4	-6%	3	2	-6%	-20%
CCC(Oc1ccc(Cl)cc1)C(=O)OC1CC2CCC(C1)N2C (stereo unspecified)	/	13µM*	/	/	/	10µM*
CSc1ncc(C(=O)Nc2ccc(Cl)cc2C(=O)c2ccccc2)c(C)n1	5	?	/	/	-4%	?
CC(=O)N[C@@H]1CC[C@@]2(O)[C@H]3Cc4ccc(O)c5c4[C@@]2(CCN3CC2CC2)[C@@H]1O5	7	15%	9	-20	0%	-7%
CN(CCc1ccccc1)Cc1c[nH]c2ccccc12	3	0.82µM*	-19	-67*	0%	1.5µM*
O=c1cc(CN2CC=C(c3ccccc3)CC2)c2c(ccc3ccccc32)o1	-13	?	-23	26	/	21µM*
CS(=O)(=O)c1ccc(C2=C(CNC(=O)c3ccncc3)[C@H]3CC[C@@H](C2)N3Cc2ccccc2)cc1	-4	5%	2	-2	-3%	-1%
CCOC(=O)[C@]12Cc3ccccc3[C@H]1N(CCC(=O)OC)C(=O)c1ccccc12	-8	18µM*	0	/	-4%	16µM*
CCCCNC(=O)c1c(N)n(Cc2ccc3c(c2)OCO3)c2nc3ccccc3nc12	16	29µM*	-3	-30	10µM*	?
CN(C)C1(CNC(=O)c2ccc(NS(=O)(=O)c3ccc(Cl)c(Cl)c3)cc2)CCCCC1	-13	?	5	-17	1%	?
COC(=O)C1=C(c2ccccc2)C[C@@H]2CC[C@H]1N2C(=O)N1CCCC1	17	?	20	4	2%	16µM*
CCN(CC)c1ccc(C=NN2CCCCCC2)cc1	2	?	2	-18	/	?
CC(NC1=NCCS1)c1ccccc1 (stereo unspecified)	0	-2%	-6	-19	1%	13%
COC(=O)C1=C(c2ccc(S(C)(=O)=O)cc2)C[C@@H]2CC[C@H]1N2C(=O)NCCNC(C)=O	0	2%	11	1	-1%	/
Cc1[nH]n(-c2ccccc2)c(=O)c1C(c1cccc([N+](=O)[O-])c1O)c1c(C)[nH]n(-c2ccccc2)c1=O	-11	-22%	-70*	-3	-2%	?
CCC1(CC)C(=N)N(C)C(=O)NC1=O	2	11%	15	19	16µM*	10%

Screening data: PubChem, National Center for Advancing Translational Sciences (NCATS)
